A selection: hits, their analogues and other compounds. The true share with any hit is near 7.9%.
KB-3-1 cytotox: kills parental KB-3-1 adenocarcinoma cells; KB-3-1 viability, CellTiter-Glo ATP luminescence, 72 h; Potency, µM (highest dose often 46.1 µM), usual class: cytotoxic; actives 1.4% (n = 400,000); AID 1347075; also: % is scaled to controls: 0 for no effect and ±100 for the full control effect; nearly all actives have a fitted effect of over 60% in size
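Multi-concentration cytotoxicity screen in KB-3-1 cells grown in DMEM lacking phenol red with 10% FBS. After 72 h at 37 °C with compound, ATP-dependent luminescence was recorded.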
HT1080NT lethal: kills 2HG-producing HT-1080-NT fibrosarcoma cells | HT-1080-NT fibrosarcoma viability, CellTiter-Glo ATP luminescence, 48 h | Potency, µM (doses to about 46.1 µM), for inactives: at the highest dose activity, negative = less viability, most hits filed as cytotoxic | actives 1.6% (n = 360,000);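 also: NT is the 2HG producing partner of a matched IDH1 knockdown line; 0% = DMSO-treated cells and -100% = media-only wells without cells; nearly all actives have a fitted effect of over 55% in size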
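Compounds were tested in concentration-response format on HT-1080-NT cells for 48 hours at 37 degrees C. Cell viability came from CellTiter-Glo luminescence; curves were classified by r2, response magnitude and activity.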
MCF10A rereplic: DNA re-replication induction in MCF 10a cells; actives 2.9% (n = 350,000); Potency, µM (top dose mostly 46.1 µM), for inactives: top-dose activity, positive = re-replication, usual class: activators; MCF 10A DNA re-replication, Hoechst nuclear intensity, 48 h; also: % of control where 0% means no effect; nearly all actives have a fitted effect of over 50% in size
SW480 rerep: induces DNA re-replication in SW480 colon adenocarcinoma cells; SW480 DNA re-replication, Hoechst DNA content imaging, 48 h; actives 1.8% (n = 340,000); AID 624297; Potency, µM (doses to about 46.1 µM), without a hit: top-dose re-replication activation, hits mostly activators; also: % of control where 0% means no effect; nearly all actives have a fitted effect of over 55% in size
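250 cells/well; 23 nL cpd via pin tool; 48 hr, 37 C, 5% CO2; Hoechst 40 min; imager read of total nuclear intensity, ex 405/em 500-530 nm.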
HT1080 IDH1KD tx: toxicity to HT-1080 IDH1 knockdown cells (counter line). actives 2% (n = 360,000). HT-1080 IDH1 knockdown viability, ATP luminescence, 48 h. Potency, µM (series often up to 46.1 µM), without a hit: top-dose activity, negative = toxicity, usual class: cytotoxic. AID 686971;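 also: 0% = DMSO wells and -100% = cell-free medium wells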
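% activity derives from luminescence (CellTiter-Glo), normalised to DMSO and no-cell wells. HT-1080-IDH1KD cells, 750/well, had 48 h compound exposure at 37 °C.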
KB-V1 MDR tox: KB-V1 MDR subline cytotoxicity; Potency, µM (highest dose often 46.1 µM), most hits filed as cytotoxic; actives 3.4% (n = 400,000); KB-V1 MDR cells viability, CellTiter-Glo, 72 h; also: % is scaled to controls: 0 for no effect and ±100 for the full control effect; nearly all actives have a fitted effect of over 60% in size
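Cells of the MDR subline KB-V1 are plated, dosed with compound at multiple concentrations, and incubated 72 h at 37 degrees C; CellTiter-Glo is then added and luminescence read after 10 min.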
Starred values were filed as active, the others as inactive; i = inactive; ? = inconclusive; / = no result shown; ! = a repeat was not active. Calls follow the shape of the dose curve; as a rule, active = well fitted curve in the direction sought with a large enough effect; inconclusive = small, poorly fitted or top-dose-only effect, or another doubt; inactive = no such curve, though single readings can be large; an effect the other way counts as inactive or inconclusive. Potency is read from the fitted curve at half-maximal effect.

SMILES | KB-3-1 cytotox | HT1080NT lethal | MCF10A rereplic | SW480 rerep | HT1080 IDH1KD tx | KB-V1 MDR tox
c1ccc(OCCCCn2cnc3ccccc32)cc1 | i | -4.8% | 1.9% | 4.0% | ? | i
CC(C)=CCC/C(C)=C/C(N)=O | i | 14.9% | -0.8% | -5.4% | 1.3% | i
OCCNc1nc(-c2ccccc2)c2cc(Cl)ccc2n1 | i | ? | 20.6µM* | ? | ? | ?
CSC(=S)NCc1cccnc1 | 25.9µM* | ? | 3.26µM* | 3.66µM* | ? | i
Cc1ccc2nc(NC(=O)c3nc(SCc4ccccc4C)ncc3Cl)sc2c1 | i | / | / | / | / | i
CN(C)CCNC(=O)C1Cc2c(-c3ccccc3Oc3ccccc3)ccnc2O1 (stereo unspecified) | i | ? | / | / | 23.1µM* | i
COc1ccc(NC(=O)Nc2ccc(OCc3ccccc3)cc2)cn1 | i | -29.7% | 25.5% | -0.6% | -19.2% | i
CCOc1ccc(NC(=O)c2c(C)nn(-c3ccc(F)cc3)c2-n2cccc2)cc1 | i | / | / | / | / | i
CC(C(=O)Nc1ccc(Cl)cc1)c1ncc(C(F)(F)F)cc1Cl (stereo unspecified) | i | -18.5% | ? | ? | -24.3% | 25.9µM*
CCOc1ccc(NC(=O)c2c(NC(=O)c3ccco3)sc3c2CCC(C(C)(C)C)C3)cc1 (stereo unspecified) | i | / | / | / | / | ?
O=C(C(O)c1ccccc1)N1CCN(S(=O)(=O)c2ccc(F)c(F)c2)CC1 (stereo unspecified) | i | 20.4% | / | / | 14.6% | i
CCCNC(=O)N1[C@H](c2ccc(C)s2)[C@@H](C)C(=O)[C@@H](C)[C@@H]1c1ccc(C)s1 | i | / | / | / | / | i
COc1ccc(-c2csc(N(CC3CCCO3)C(=O)c3ccc(C)cc3)n2)cc1 (stereo unspecified) | ? | -26.3% | -1.5% | -2.1% | ? | 3.66µM*
O=C(COc1ccc(Cl)cc1Cl)N1CCCN(C(=O)COc2ccc(Cl)cc2Cl)CC1 | ? | -26.9% | ? | ? | ? | 8.2µM*
O=C1/C(=C\c2ccsc2)N2CCC1CC2 | i | 2.1% | -1.3% | -4.0% | 15.5% | i
Cc1ccc(OCC(O)Cn2c(=N)n(CCN3CCOCC3)c3ccccc32)cc1 (stereo unspecified) | i | -20.9% | 13.4% | -0.6% | -13.4% | i
CCOc1ccc2nc(NC(=O)CN3CCC(n4nnc5cc(F)ccc54)CC3)sc2c1 | ? | ? | ? | -4.2% | ? | 20.6µM*
O=C(Nc1ncc(Cc2ccc(SC(F)F)cc2)s1)c1ccccc1 | 1.46µM* | 4.61µM* | ? | 6.51µM* | 6.51µM* | 2.06µM*
O=C(O)c1cc(S(=O)(=O)N(Cc2ccccc2)c2ccc(Cl)cc2)ccc1Cl | i | -17.8% | 20.6µM* | ? | -0.6% | i
CCCCCCCCCCOC(=O)Cn1c(COc2ccc(OC)cc2)[n+](C)c2ccccc21 | 20.6µM*! | 20.6µM* | 6.51µM*! | ? | 13µM* | i
COc1ccc(N2CC(C(=O)N3CCN(Cc4ccc5c(c4)OCO5)CC3)CC2=O)cc1 (stereo unspecified) | i | -0.1% | 2.8% | -5.3% | 6.7% | ?
O=S(=O)(NCCSc1nnnn1-c1ccccc1)c1cccs1 | i | 3.6% | -9.7% | 9.2% | 1.4% | 16.4µM*
COc1cc(C2NCC(c3ccc(Cl)cc3Cl)c3c2[nH]c2ccccc32)cc(OC)c1OC (stereo unspecified) | 18.4µM* | 18.4µM* | 18.4µM* | ? | 14.6µM* | ?
O=C1NC(c2cccc3ccccc23)Nc2ccccc21 (stereo unspecified) | 0.411µM* | 1.3µM* | 0.92µM* | ? | 0.731µM* | 0.651µM*
CN1C/C(=C/c2ccsc2)C(=O)/C(=C/c2ccsc2)C1 | ? | ? | 18.4µM* | 3.26µM* | ? | ?
SMILES | KB-3-1 cytotox | HT1080NT lethal | MCF10A rereplic | SW480 rerep | HT1080 IDH1KD tx | KB-V1 MDR tox
CCOc1ccc(NC(=O)CSC2=Nc3ccccc3C3=NC(Cc4ccccc4)C(=O)N23)cc1 (stereo unspecified) | i | / | / | / | / | i
O=S1(=O)CC(O)C(NCc2cccnc2)C1 (stereo unspecified) | i | 7.6% | 5.17µM* | 2.06µM* | 3.3% | i
CC(=O)Nc1cccc(NC(=O)c2cc(-c3cccnc3)nc3ccc(Br)cc23)c1 | i | ? | 11.6µM* | ? | ? | i
COc1cc(N(C)C)ccc1/C=C/c1ccnc2ccccc12 | i | / | / | / | / | ?
CC(=O)NNc1nc(-c2ccccc2)c2cc(Cl)ccc2n1 | i | -4.9% | / | / | 0.5% | i
Cc1cc(C)cc(-n2c(SCC(=O)N3CCCCCC3)nc3c([nH]c4ccccc43)c2=O)c1 | i | / | / | / | / | i
O=C(Nc1cccc(S(=O)(=O)N2CCCCC2)c1)c1ccc(S(=O)(=O)C(F)F)cc1 | ? | -0.5% | 1.8% | -3.4% | -15.4% | 7.31µM*
Cc1nnc(SCC(=O)NCc2ccc(N(C)C)cc2)c2nn(-c3ccccc3)c(C)c12 | i | / | / | / | / | i
COc1ncnc2c1sc1nc(-c3ccccc3)c3c(c12)CCCC3 | i | 10.9% | -1.3% | -21.0% | 4.7% | ?
O=C(/C=C/c1cn(-c2ccccc2)nc1-c1cccnc1)c1ccco1 | ? | ? | ? | ? | ? | 20.6µM*
CCOC(=O)C1(CCOc2ccccc2)CCN(Cc2cccc3c2OCO3)CC1 | ? | 20.6µM* | ? | ? | ? | ?
O=C(Nc1ccc2c(c1)CCC2)C1CCN(c2c3c(nc4ncnn24)CCC3)CC1 | ? | ? | -3.3% | 9.5% | ? | ?
CCN(CC(=O)Nc1c(F)cccc1F)C(=O)c1ccc(S(=O)(=O)N2CCC(C)CC2)cc1 | i | 5.2% | -1.2% | 0.4% | 0.1% | 20.6µM*
Nc1[nH]c(C(=O)c2ccccc2)c(-c2ccccc2C(F)(F)F)c1C(=O)NCCc1c[nH]c2ccccc12 | ? | ? | / | / | ? | i
COc1ccc(C2CN=NC23CCCc2ccccc2C3=O)cc1 (stereo unspecified) | ? | ? | 18.4µM* | 18.4µM* | ? | ?
CCC(C(=O)N1CCN(c2ccccc2OC)CC1)c1ccccc1 (stereo unspecified) | ? | -27.6% | ? | -703.1% | ? | 20.6µM*
CC(CN1CCN(CCOCCO)CC1)CN1c2ccccc2Sc2ccc(Cl)cc21 (stereo unspecified) | ? | 23.1µM* | / | / | ? | i

High-throughput results (PubChem BioAssay)
